Screens deposited in PubChem BioAssay by NMMLSC.
Autofluor counter: flagged as autofluorescent in microsphere protease counterscreen | hit rate 3.1% among 360,000 | fluorescence intensity (no concentration beside the values) | AID 624483 | compound autofluorescence counterscreen, microsphere flow cytometry; hits give high values; in the data active = fluorescence intensity above about 16000; inconclusive = no clear call, values can overlap the other calls
Anthrax LF inh2: Bacillus anthracis LF protease inhibitors, primary screen, biochemical, multiplex microsphere, MLPCN library; Lethal factor (Bacillus anthracis), P15917; multiplex microsphere protease cleavage assay; inhibition, % at 10 µM; hit rate 0.12% among 360,000; AID 588501, 2011
Target sequence (P15917 whole entry, looked up): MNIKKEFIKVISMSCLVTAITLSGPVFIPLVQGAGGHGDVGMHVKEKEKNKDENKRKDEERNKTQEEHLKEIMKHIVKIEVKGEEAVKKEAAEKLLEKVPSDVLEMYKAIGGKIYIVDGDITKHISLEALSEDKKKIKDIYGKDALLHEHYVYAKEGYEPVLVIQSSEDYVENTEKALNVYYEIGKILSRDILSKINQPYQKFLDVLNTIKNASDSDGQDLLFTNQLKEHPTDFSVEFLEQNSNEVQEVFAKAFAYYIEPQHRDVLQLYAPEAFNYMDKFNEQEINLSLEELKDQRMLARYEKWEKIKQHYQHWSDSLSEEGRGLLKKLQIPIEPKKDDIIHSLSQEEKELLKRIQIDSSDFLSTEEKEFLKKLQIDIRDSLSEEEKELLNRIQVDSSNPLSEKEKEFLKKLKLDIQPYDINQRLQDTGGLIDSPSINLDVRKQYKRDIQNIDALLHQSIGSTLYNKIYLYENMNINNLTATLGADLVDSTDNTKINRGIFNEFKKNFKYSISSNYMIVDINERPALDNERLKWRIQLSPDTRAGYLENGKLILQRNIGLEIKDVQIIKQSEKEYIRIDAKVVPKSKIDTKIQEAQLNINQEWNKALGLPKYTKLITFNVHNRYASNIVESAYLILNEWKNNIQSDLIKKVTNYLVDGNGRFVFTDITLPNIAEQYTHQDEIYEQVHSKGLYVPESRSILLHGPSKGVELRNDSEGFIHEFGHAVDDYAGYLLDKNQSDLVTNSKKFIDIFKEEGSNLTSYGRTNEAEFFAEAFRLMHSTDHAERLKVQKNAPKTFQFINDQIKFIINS
BoNT F protease: BoNT/F light chain protease inhibitors, primary screen, biochemical, flow cytometry, MLPCN library; AID 588497, 2011; hit rate 0.22% among 360,000; Multiplex microsphere protease cleavage assay; inhibition, % at 10 µM; in the data active = inhibition above about 35%, passing the limit was not always enough; inconclusive = no clear call, values can overlap the other calls
BoNT A protease: BoNT/A light chain protease inhibitors, primary screen, biochemical, flow cytometry, MLPCN library; multiplex microsphere protease substrate cleavage; inhibition, % at 10 µM; AID 588499, 2011; hit rate 0.17% among 360,000; Botulinum neurotoxin type A light chain protease (Clostridium botulinum A str. ATCC 3502)
Each line names hits and unclear results; the compound was inactive in the other large screens. An excerpt weighted towards active compounds, which were near 3.5% of everything screened. Cut-off read from the data, not from the text of the source, unless noted: active = inhibition above about 30%; inconclusive = no clear call, values can overlap the other calls; inactive = below that.

Cc1ccccc1-c1nc(CN2CCC(C(=O)NCCCN3CCOCC3)CC2)c(C)o1	Autofluor counter 26327, BoNT A protease inconclusive
O=S(=O)(c1ccccc1)c1cnc(-c2cccnc2)nc1-c1ccc(Cl)c(Cl)c1	Autofluor counter 17469
CCc1cccc(NC(=O)C2CCCN2S(=O)(=O)c2cccc3cccnc23)c1 (configuration not stated)	none
Cc1ccc(C(=O)O/N=C/c2c(N3CCOCC3)n(C)c3ccccc23)cc1	none
CCOCCCNC(=O)c1ccc2c(=O)n(CCCOCC)c(=S)[nH]c2c1	none
COc1ccc(Cc2nnc(NC(=O)c3ccc(OC(C)=O)cc3)s2)cc1OC	BoNT F protease 34.6
CCOCCCn1c(=S)[nH]c2cc(C(=O)NCCOC)ccc2c1=O	Autofluor counter 19971
Fc1ccc(-c2nnc(-c3ccc4ccccc4c3)o2)cc1	none
CN1CCN(CCCNC(=O)CN2C(=O)COc3ccccc32)CC1	none
CN(C)C(=O)CSc1nnc(Cc2ccccc2)n1Cc1ccco1	none
CCOC(=O)N1CCC(NC(=O)C2CCN(S(=O)(=O)c3cccs3)CC2)CC1	Autofluor counter 20126
COCCN(C(=O)COC(=O)C1CCC(C(C)(C)C)CC1)c1c(N)n(Cc2ccccc2)c(=O)[nH]c1=O (configuration not stated)	none
COc1ccccc1C(=O)NC(CCSC)C(=O)NCC(c1ccco1)N(C)C (configuration not stated)	Autofluor counter 21152
COc1cccc(CNC(=S)Nc2ccc3c(c2)c(=O)n(C)n3C)c1	none
CC(=O)c1c(C)[nH]c(C(=O)CN2CCN(S(=O)(=O)c3ccccc3)CC2)c1C	none
O=C(NCc1ccccn1)c1ccccc1Cl	Autofluor counter 23233, BoNT A protease inconclusive
COCCCNC(=O)c1ccccc1-c1cc(C)no1	BoNT F protease inconclusive, BoNT A protease inconclusive
CSCCC(NS(=O)(=O)c1ccccc1)C(=O)Nc1nccs1 (configuration not stated)	Autofluor counter inconclusive, Anthrax LF inh2 inconclusive, BoNT F protease inconclusive
CCOC(=O)c1c(-c2cccs2)csc1NC(=O)COC(=O)c1c(C)noc1C	Autofluor counter 16276
CSc1ncccc1C(=O)OCC(=O)Nc1cccc(S(=O)(=O)N2CCOCC2)c1	none
CCCNC(=O)C(Cc1cccc(Cl)c1)NC(=O)c1ccccc1 (configuration not stated)	none
COc1ccc(NC(=O)CN2CCC(NC(=O)C3CCCCC3)CC2)cc1	Autofluor counter 23189
O=c1[nH]n(-c2ccccc2)c(=O)cc1Cl	none
CCOc1cc(S(=O)(=O)N2CCCCC2)ccc1F	Autofluor counter 22074
CCOC(=O)c1nn(-c2ccc3c(c2)OCCO3)cc1O	none
COc1ccc(C(CNC(=O)c2cccc(Br)c2)N2CCCC2)cc1 (configuration not stated)	Autofluor counter 28340
COc1cc(OC)c(OC)cc1CNC(=O)c1cc(=O)[nH]c2ccccc12	none
CC1(C)Cc2nc3n[nH]c(N)c3cc2CO1	Autofluor counter 24639
CCC12CSc3nc(Cl)ccc3N1C(=O)C(=O)N2C (configuration not stated)	Anthrax LF inh2 inconclusive, BoNT F protease 39.8
O=C(Nc1ccccc1C(=O)O)c1cc(S(=O)(=O)N2CCCCCC2)ccc1Cl	none
O=C1C2=C(SCCS2)C(=O)N1c1ccccc1	Autofluor counter 19116
COn1c(SCC(N)=O)nc2ccccc2c1=O	none
COc1cc2c(C(=O)N3CCN(C)CC3)c(C)n(-c3ccccc3)c2cc1Br	Autofluor counter 25113
COc1cccc(-n2nnc3c(=O)n(Cc4ccccc4F)cnc32)c1	Autofluor counter 21710
CCn1c(CSc2nc3ccccc3s2)n[nH]c1=S	Autofluor counter 20748
COc1ccccc1-n1c(SCC(=O)N2CCOCC2)nc(O)cc1=O	none
CS(=O)(=O)N1CCCCC1CCN1CCCCC1 (configuration not stated)	none
CCN(CC)S(=O)(=O)c1csc(C(=O)OCC(=O)c2ccccc2)c1	Autofluor counter 17304
O=C(O)c1cc2cc(Cl)ccc2oc1=O	Autofluor counter 22395
CN1CCN(C(=O)CCCOc2cc(=O)n(C)c3ccccc23)CC1	none
COc1ccc(-c2cnn3c4c(c(C)nc23)CCN4C2CCCC2)cc1OC	Autofluor counter 17372
Cc1ccc(-n2c(Cc3cccn3C)nnc2SCC(=O)NCc2ccc3c(c2)OCO3)cc1	Autofluor counter 21493
Cc1cnn(CCC(=O)NNC(=S)Nc2ccccc2)c1	Autofluor counter 22734
O=C(NCCN1CCOCC1)c1cc2sccc2n1Cc1ccc(Cl)cc1	Autofluor counter 16131
Cc1cc2ncn(/N=C/c3ccc(-c4ccccc4)o3)c2cc1C	Autofluor counter 21563
COc1ccc(C)cc1/C=C/C(=O)N1CCN(S(=O)(=O)c2cccs2)CC1	none
CCc1noc(C)c1C(=O)N(CC)CC(=O)Nc1cc(Cl)ccc1C	none
Cn1nc(C(F)(F)F)c(/C=N/OC(=O)c2ccccc2)c1SCc1ccc(Cl)cc1	Autofluor counter 21079
COc1ccc(OC(C)C(=O)N(C)Cc2nc(-c3ccc(OC)cc3)no2)cc1 (configuration not stated)	none
CS(=O)(=O)N1CCN(Cc2cc(=O)n3ccsc3n2)CC1	none
CCOC(=O)CNC(=O)Cc1ccc(OC)cc1	BoNT F protease inconclusive
CCn1c(SCC(=O)Nc2ccccc2OC)nnc1-c1cnccn1	Autofluor counter 16989
O=c1sc(Nc2ccccc2)nc2ccsc12	Autofluor counter 19370, BoNT A protease inconclusive
COc1ccc2c(C)c(C(=O)N3CCN(Cc4ccccc4)CC3)oc2c1	none
COc1ccc(-c2nnc(-c3ccc(OCC(C)C)cc3)o2)cc1	none
COc1ccccc1C(=O)Nc1nnc(S(=O)(=O)N2CCN(c3ccc(F)cc3)CC2)s1	none
NC(=O)C1CCN(c2ccc(S(=O)(=O)N3CCCCC3)cn2)CC1	none
CC(=O)Nc1ccc(NC(=O)CCCn2cnc3ccccc3c2=O)cc1	none
COc1cccc(-n2c(CCn3nc(C)c([N+](=O)[O-])c3C)n[nH]c2=S)c1	none
Cc1ccccc1-c1nc(CN2CCC(C(=O)NCCCN3CC(C)CC(C)C3)CC2)c(C)o1 (configuration not stated)	Autofluor counter 22754
COc1ccc(-n2nnc3c(=O)n(Cc4cc(C)ccc4C)cnc32)cc1	Autofluor counter 17509
CCCCSc1nnc(-c2cc(Br)ccc2N)c(=O)[nH]1	Autofluor counter 20791, BoNT A protease inconclusive
Cc1cc2n(n1)C(c1ccccc1)Nc1ccccc1-2 (configuration not stated)	Autofluor counter 16831
CCOC(=O)Cc1c(C)nc2c(C#N)c[nH]n2c1=O	Autofluor counter 23050
Cc1occc1-c1n[nH]c(=S)n1CC(C)C	Autofluor counter 23617
